Inconclusive results are not listed. Active and inactive are the calls of the source. Calls follow the shape of the dose curve; as a rule, active = well fitted activation curve with a large enough effect; inconclusive = small, poorly fitted or top-dose-only effect; inactive = no such curve, though single readings can be large or run the other way.
Target: Relaxin receptor 1 (Homo sapiens) (UniProt Q9HBX9)
Assay: qHTS Assay for Agonists of the Relaxin Receptor RXFP1: THP1 Hit Validation; also: nearly all actives have a fitted effect of over 60% in size;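 as to activation: 0% = buffer alone basal and 100% = 29 nM porcine relaxin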
Details: THP1-RXFP1 cells, cAMP TR-FRET, 30 min; series mostly up to 115 µM; activation: at the top concentration
Summary of the method: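 THP1 cells stably expressing RXFP1 were exposed to compounds for 30 min at 37C with PDE4 inhibitor Ro 20174. Lysate cAMP was read by HTRF, normalized to buffer and 29 nM porcine relaxin, with Hill-fit EC50.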
Potency is read from the fitted curve at half-maximal effect.

Relaxin receptor 1 (Homo sapiens), sequence (Q9HBX9 whole entry, looked up): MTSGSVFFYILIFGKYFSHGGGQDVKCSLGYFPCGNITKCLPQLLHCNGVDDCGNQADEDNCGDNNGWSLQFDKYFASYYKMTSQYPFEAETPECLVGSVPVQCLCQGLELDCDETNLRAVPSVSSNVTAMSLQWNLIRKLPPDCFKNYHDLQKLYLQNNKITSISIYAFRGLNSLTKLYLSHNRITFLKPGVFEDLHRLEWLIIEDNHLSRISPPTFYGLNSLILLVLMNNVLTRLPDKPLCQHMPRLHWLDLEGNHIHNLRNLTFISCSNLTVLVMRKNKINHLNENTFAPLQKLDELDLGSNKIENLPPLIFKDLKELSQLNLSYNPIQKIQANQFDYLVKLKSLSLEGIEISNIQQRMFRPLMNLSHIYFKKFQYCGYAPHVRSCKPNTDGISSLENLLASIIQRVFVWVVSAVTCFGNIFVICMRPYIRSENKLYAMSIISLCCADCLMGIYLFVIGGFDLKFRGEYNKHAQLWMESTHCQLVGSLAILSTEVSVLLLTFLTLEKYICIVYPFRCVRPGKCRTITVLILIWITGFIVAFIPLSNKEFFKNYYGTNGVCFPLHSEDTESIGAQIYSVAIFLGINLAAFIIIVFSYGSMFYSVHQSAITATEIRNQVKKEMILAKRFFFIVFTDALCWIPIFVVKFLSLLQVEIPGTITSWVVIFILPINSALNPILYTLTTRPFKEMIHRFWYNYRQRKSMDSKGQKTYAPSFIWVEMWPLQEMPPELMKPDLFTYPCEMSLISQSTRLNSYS

| SMILES | Potency | activation |
| --- | --- | --- |
| CCOC(=O)c1sc(=NC(=O)c2ccc(S(=O)(=O)N(C)c3ccccc3)cc2)n(C)c1C | 34.6 µM (active) | – |
| O=C(O)CCSc1ccc2ccccc2n1 | 19.4 µM (active) | – |
| O=C(COc1ncnc2scc(-c3ccccc3)c12)NCCN1C(=O)CSC1=O | 19.4 µM (active) | – |
| CC(C)n1cnc2c(N(C)c3cccc(Cl)c3)nc(N(CCO)CCO)nc21 | – | -3.44% (inactive) |
| CCc1nnc(NC(=O)CSc2nc(C)nc3c2c(=O)n(C)c(=O)n3C)s1 | 10.9 µM (active) | – |
| CC(=O)c1sc(NC(=O)C(C)C)nc1C | 19.4 µM (active) | – |
| COc1ccccc1NC(=O)CCCc1nnc2n(C)c(=O)c3sccc3n12 | 15.4 µM (active) | – |
| COC(=O)C(C)Sc1ccc2nnc(-c3ccccc3)n2n1 (configuration not stated) | – | -0.844% (inactive) |
| CCN(CC)CCCN1C=C2C(=O)C(C)(OC(=O)C3CCCC3)C(=O)C=C2C=C1c1ccsc1 (configuration not stated) | – | -4.45% (inactive) |
| COc1ccc(S(=O)(=O)Nc2ccccn2)c(C)c1C | – | -13.7% (inactive) |
| CCC1(C)Cc2c(sc3c2c2ncnn2c2nnc(SCC(=O)NCc4ccco4)n32)CO1 (configuration not stated) | 11 µM (active) | – |
| Cc1cccc(N2C(=O)C(O)=C(C(=O)c3cccs3)C2c2ccc(C(C)C)cc2)n1 (configuration not stated) | – | -0.973% (inactive) |
| O=C(Nc1ccccc1C(=O)N1CCN(c2ccccc2)CC1)c1ccco1 | – | 2.36% [at 125 µM] (inactive) |
| Cc1cccc(-c2nnc(SCC(=O)NC3CC3)n2C)c1 | – | -35.5% (inactive) |
| O=C(Nc1ccccc1C(=O)NCCc1ccc(O)cc1)c1ccco1 | – | -0.992% [at 125 µM] (inactive) |
| CCn1c(=O)c2cc(C(=O)Nc3cccc(C(C)=O)c3)sc2c2ccccc21 | – | -31% (inactive) |
| CCCC(=O)Nc1ncnc2c1ncn2[C@@H]1O[C@@H]2OP(=O)(O)OC[C@H]2[C@H]1OC(=O)CCC | 0.69 µM (active) | – |
